Assay results reported in the supplement of paper PMC11732987, “Enantioselective OTUD7B fragment discovery through chemoproteomics screening and high-throughput optimisation” (Communications Chemistry, 2025).

Experiments:
Experiment in all cases: log2 ratio of Biotin-Ahx-Ub-VS probe labelling (fragment/DMSO); higher = less target engagement (more negative = stronger competition), active = hit call of the paper (q ≤ 0.05, log2 ratio ≤ -1)
Conditions in all cases: compound concentration: 200 uM; treatment time: 3 h
USP34 = USP34 (UniProt Q70CQ2)
Procedure, shortened: (§1)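 The table lists average log2 ratios of fragment over vehicle, from an unpaired t-test on global-median-normalised Spectronaut label-free quantities. Proteins with ≥2 unique peptides were used. Samples were HEK293T lysate (495 µg) treated in triplicate with fragment at 200 µM or vehicle for 3 h, then with Biotin-Ahx-Ub-VS (0.5 µM final) for 1 h, with labelled DUBs NeutrAvidin-enriched and run by diaPASEF LC-MS/MS.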

USP36 = target: T1, USP36 (UniProt Q9P275)
T1 sequence (whole entry): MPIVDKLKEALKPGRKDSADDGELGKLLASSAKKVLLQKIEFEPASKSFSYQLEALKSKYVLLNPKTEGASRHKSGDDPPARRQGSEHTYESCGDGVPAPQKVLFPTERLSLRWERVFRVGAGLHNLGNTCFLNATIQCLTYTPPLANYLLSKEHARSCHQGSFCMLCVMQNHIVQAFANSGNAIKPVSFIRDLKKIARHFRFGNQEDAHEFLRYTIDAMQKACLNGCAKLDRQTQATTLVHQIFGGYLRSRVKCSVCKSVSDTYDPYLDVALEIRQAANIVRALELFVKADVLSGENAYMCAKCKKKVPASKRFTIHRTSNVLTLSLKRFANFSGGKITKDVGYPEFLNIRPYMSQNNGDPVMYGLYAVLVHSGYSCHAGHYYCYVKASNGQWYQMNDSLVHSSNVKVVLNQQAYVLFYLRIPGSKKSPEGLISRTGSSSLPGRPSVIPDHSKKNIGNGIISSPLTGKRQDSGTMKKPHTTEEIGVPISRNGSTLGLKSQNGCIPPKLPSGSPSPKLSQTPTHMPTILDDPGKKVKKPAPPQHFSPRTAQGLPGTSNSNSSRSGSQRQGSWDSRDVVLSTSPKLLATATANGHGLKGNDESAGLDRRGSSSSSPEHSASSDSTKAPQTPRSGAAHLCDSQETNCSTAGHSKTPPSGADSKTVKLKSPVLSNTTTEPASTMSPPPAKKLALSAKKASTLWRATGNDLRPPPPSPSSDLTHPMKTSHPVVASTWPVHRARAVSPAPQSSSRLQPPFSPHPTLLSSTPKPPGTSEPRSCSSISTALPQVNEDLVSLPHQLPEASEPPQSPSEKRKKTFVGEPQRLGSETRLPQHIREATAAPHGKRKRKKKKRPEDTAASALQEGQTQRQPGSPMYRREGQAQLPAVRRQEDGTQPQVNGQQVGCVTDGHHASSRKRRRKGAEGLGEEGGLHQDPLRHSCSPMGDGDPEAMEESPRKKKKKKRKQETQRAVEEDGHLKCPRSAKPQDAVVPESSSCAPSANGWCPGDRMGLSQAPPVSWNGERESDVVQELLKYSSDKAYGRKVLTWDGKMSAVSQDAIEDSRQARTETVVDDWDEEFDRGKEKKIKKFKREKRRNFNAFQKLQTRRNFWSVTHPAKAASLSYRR
Procedure, shortened: as §1

USP38 = target: T2, USP38 (UniProt Q8NB14)
T2 sequence (whole entry): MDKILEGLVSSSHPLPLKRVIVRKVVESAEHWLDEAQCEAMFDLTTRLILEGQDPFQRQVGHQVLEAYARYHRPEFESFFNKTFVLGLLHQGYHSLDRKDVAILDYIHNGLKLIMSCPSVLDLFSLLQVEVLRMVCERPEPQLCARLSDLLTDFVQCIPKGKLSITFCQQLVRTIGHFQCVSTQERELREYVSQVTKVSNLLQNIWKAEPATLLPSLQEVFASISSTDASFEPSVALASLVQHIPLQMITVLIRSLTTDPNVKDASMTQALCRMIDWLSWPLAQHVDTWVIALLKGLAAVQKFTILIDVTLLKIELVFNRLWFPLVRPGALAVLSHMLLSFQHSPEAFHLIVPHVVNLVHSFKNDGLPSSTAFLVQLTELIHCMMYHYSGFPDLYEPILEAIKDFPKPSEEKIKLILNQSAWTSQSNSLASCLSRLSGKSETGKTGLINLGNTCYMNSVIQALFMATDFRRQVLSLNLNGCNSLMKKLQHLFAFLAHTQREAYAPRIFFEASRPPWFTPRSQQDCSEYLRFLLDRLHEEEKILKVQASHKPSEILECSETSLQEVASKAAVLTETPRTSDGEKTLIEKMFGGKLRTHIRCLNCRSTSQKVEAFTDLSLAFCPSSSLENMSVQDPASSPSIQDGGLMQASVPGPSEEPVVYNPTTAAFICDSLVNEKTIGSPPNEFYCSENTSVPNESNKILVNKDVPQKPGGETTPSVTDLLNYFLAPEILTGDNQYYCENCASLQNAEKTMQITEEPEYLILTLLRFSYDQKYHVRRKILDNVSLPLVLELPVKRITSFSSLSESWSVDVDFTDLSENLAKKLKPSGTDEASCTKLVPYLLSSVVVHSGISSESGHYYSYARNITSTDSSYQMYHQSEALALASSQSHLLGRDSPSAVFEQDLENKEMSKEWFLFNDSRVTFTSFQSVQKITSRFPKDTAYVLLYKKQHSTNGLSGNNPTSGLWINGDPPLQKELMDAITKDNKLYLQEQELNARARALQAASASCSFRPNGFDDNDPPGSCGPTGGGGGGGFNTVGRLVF
Procedure, shortened: as §1

USP39 = target: T3, USP39 (UniProt Q53GS9)
T3 sequence (whole entry): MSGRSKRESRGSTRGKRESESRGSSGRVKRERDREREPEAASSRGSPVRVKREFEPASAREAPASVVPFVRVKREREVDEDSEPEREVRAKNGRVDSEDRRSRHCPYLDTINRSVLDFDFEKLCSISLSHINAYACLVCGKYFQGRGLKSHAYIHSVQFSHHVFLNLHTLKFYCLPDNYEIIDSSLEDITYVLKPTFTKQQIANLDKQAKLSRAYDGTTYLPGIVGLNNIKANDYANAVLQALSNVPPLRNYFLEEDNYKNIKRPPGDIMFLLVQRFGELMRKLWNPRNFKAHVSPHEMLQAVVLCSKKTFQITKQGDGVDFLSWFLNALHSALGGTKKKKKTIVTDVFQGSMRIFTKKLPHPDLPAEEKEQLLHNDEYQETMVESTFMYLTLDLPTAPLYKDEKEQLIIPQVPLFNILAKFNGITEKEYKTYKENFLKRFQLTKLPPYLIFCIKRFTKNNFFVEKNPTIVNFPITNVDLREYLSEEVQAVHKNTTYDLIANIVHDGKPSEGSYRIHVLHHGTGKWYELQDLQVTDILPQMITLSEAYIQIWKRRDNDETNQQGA
Procedure, shortened: as §1

USP4 = target: T4, USP4 (UniProt Q13107)
T4 sequence (whole entry): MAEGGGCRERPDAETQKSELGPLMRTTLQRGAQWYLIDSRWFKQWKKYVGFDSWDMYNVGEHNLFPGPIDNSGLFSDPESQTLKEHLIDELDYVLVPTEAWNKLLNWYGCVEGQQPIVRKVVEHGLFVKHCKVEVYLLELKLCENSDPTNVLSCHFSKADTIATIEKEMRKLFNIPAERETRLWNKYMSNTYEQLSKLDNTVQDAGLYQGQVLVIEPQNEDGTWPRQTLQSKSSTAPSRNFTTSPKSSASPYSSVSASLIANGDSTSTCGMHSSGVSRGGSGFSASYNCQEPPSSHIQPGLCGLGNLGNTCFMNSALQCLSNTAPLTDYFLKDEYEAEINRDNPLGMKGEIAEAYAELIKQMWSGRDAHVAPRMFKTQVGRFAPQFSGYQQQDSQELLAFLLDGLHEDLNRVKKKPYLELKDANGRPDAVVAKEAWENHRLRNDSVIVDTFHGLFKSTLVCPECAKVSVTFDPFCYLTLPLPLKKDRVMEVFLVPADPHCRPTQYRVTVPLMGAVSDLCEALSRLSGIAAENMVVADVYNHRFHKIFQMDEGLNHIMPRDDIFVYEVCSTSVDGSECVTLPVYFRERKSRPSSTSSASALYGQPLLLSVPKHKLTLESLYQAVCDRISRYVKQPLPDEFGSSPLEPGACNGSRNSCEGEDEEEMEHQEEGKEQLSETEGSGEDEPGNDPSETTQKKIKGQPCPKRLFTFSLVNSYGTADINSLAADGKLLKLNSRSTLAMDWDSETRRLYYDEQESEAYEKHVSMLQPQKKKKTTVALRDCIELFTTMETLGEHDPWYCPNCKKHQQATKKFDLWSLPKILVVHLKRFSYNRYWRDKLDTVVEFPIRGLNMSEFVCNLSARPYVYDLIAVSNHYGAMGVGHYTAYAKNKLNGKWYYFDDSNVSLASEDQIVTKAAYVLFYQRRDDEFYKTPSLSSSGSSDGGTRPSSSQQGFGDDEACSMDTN
Procedure, shortened: as §1

Measured: log2 ratio of Biotin-Ahx-Ub-VS probe labelling

Chain of USP34 (Q70CQ2 whole entry, the tested form may be a part): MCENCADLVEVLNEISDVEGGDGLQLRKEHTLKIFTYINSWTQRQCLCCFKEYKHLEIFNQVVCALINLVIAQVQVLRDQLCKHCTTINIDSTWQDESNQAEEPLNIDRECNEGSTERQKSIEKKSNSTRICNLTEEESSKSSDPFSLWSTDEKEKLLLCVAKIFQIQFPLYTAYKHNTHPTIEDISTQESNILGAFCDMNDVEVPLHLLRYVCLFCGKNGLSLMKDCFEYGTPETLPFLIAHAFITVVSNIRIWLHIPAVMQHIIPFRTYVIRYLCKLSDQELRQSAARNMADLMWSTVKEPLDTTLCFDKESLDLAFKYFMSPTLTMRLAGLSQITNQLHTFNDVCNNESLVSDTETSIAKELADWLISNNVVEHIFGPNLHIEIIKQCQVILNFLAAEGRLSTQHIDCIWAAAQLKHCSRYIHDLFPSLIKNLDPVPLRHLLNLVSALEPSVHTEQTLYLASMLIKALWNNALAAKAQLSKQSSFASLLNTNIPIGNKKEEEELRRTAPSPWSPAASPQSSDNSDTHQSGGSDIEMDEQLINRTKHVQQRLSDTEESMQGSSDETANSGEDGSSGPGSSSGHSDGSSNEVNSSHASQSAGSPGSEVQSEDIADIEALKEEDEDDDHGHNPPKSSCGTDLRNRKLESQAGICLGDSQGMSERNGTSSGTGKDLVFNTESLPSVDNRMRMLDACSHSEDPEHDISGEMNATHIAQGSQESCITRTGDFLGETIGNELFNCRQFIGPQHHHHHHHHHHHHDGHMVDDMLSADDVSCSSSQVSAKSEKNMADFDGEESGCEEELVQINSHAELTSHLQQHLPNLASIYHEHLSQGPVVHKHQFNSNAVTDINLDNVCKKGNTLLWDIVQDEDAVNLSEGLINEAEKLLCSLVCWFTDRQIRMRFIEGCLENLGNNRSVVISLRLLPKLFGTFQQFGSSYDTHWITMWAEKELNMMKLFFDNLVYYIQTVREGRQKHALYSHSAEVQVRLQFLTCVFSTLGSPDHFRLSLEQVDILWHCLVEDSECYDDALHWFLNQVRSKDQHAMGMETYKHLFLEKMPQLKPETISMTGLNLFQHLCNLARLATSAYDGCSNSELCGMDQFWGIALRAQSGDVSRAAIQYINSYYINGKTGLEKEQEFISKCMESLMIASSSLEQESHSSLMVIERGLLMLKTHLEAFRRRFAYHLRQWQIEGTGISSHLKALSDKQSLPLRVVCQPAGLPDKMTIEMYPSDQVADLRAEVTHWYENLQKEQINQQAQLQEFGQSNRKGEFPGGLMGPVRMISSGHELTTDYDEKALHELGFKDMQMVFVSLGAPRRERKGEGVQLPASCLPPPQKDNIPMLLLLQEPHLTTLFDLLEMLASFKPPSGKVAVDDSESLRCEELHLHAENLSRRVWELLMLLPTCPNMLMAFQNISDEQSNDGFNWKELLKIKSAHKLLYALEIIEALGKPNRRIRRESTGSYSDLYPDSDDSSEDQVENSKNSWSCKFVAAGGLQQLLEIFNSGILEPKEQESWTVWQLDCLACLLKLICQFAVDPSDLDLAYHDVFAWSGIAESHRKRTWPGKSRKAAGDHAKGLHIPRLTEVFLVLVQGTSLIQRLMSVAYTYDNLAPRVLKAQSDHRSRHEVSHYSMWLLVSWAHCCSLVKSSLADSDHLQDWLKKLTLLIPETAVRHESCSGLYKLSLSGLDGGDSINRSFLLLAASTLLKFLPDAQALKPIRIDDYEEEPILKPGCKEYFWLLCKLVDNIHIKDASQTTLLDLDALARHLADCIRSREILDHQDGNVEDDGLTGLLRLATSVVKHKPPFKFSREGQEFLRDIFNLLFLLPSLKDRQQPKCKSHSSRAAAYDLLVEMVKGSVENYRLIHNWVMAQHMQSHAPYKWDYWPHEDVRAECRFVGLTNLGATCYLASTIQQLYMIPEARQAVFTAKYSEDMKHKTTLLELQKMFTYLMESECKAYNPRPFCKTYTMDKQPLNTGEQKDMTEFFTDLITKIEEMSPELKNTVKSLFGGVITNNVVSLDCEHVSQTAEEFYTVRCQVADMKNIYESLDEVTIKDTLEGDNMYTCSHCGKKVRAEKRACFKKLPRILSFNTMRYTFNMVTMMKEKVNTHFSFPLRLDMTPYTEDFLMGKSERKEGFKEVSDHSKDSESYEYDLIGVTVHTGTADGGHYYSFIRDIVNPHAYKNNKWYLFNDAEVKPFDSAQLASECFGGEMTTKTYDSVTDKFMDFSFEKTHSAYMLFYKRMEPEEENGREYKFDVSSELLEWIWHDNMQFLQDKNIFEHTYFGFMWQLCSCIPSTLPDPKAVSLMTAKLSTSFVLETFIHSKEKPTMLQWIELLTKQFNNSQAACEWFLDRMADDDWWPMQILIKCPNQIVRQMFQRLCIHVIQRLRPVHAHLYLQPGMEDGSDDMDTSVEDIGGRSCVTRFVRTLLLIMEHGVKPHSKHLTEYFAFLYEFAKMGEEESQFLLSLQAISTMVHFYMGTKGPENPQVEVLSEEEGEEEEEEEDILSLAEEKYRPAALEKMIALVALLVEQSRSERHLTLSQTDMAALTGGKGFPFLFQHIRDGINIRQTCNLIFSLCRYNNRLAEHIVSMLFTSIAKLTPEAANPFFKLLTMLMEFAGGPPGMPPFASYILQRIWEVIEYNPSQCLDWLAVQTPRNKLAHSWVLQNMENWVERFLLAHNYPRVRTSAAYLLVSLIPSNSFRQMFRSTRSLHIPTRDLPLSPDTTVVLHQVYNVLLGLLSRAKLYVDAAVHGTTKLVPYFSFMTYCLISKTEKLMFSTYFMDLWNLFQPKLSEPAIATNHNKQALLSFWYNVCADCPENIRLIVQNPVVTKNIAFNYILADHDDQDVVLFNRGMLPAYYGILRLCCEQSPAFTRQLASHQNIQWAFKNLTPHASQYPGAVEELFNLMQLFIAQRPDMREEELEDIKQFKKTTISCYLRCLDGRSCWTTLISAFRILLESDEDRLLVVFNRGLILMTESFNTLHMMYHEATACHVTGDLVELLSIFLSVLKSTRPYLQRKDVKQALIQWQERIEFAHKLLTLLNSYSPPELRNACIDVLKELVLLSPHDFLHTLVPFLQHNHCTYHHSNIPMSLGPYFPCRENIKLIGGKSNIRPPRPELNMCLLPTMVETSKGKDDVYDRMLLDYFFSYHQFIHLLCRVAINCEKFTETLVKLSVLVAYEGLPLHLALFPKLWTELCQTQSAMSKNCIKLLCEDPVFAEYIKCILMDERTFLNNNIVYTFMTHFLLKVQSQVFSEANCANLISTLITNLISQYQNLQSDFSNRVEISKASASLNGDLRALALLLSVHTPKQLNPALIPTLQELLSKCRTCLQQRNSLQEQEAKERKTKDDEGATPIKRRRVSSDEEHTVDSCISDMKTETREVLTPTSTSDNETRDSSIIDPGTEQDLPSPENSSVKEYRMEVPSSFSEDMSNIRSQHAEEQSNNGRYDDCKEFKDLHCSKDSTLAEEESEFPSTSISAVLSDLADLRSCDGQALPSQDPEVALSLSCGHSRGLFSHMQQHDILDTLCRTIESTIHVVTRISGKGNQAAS

CC(NC(=O)CCl)c1cccc(Cl)c1 (stereo not given)
inactive: USP34 -0.653 | USP36 -0.283 | USP38 -0.175 | USP39 -0.294 | USP4 -0.239
